PubChem BioAssay AID1117359 (Southern Research Institute, 2015)
Among all 1,500 compounds or so, about 460 (31%) were called active. These entries were drawn from the full list. Entries with a potency or affinity are not part of this list. Unmarked numbers belong to inactive results.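 How the source made its calls: active means viability at or below 80% at any tested concentration, marking the compound as toxic; inactive means the rest.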

Experiment: THP-1 cell cytotoxicity, dose response, cytotoxicity control for Vif-APOBEC3G degradation inhibitor project, THP-1 cells (AID 1117359)
Details: THP-1 viability, CellTiter-Glo luminescence, 72 h; series mostly up to 40 µM; viability: at the top concentration

SMILES	viability
CCOC(=O)C1(C)NC(c2ccco2)C2C(=O)N(CC)C(=O)C21 (centres undefined)	110%
O=C1CC(c2ccco2)CC(O)=C1C=NCC1CCNCC1 (centres undefined)	84%
Cc1cccc(/C=C(\C(=O)O)c2ccc(S(=O)(=O)N3CCCC3)s2)c1	85.2%
O=C(C1CCN(S(=O)(=O)N2CCC3(CC2)OCCO3)CC1)N1CCOCC1	94.2%
CCOC(=O)c1ccc(NC(=O)CSCc2ccco2)cc1	98.2%
COc1ccccc1NCCC(=O)OCC(=O)NCc1ccco1	108%
Cc1ccc(NC(=O)CNC(=O)COc2ccccc2)nc1	103%
COc1cccc(C(=O)N2CCN(Cc3nc(CC4CC4)no3)CC2)c1	102%
CCCCC(O)(CCCC)C(=O)N/N=C(\C)c1ccc(Cl)cc1	95.1%
NC(=O)c1ccc(N2CCN(c3ccc(O)cc3)CC2)c([N+](=O)[O-])c1	92%
CCC(=O)Nc1ccc(S(=O)(=O)NC[C@H]2O[C@@H](n3cc(C)c(=O)[nH]c3=O)C[C@@H]2O)cc1	92.5%
C=C(C)C1CC=C(C)/C(=N\NC(=O)CCC(=O)Nc2ccc(C)c(C)c2)C1 (centres undefined)	87.5%
c1coc(CNc2nc(-c3cccs3)cs2)c1	91.9%
O=C(Nc1cc(Cl)cc(Cl)c1)c1coc(=O)c(Br)c1	105%
C[c-]1[c-](C)[c-](C)[c-](C)[c-]1C.[Fe].c1cc2nccc(N3CCCC3)[c-]2c1 (centres undefined)	83.7%
CCn1c(SC(C)C)nnc1-c1cc(-c2ccccc2)sc1N	92.6%
COc1ccc(C(=O)O)cc1S(=O)(=O)N1CCCc2ccccc21	84.4%
COCCn1c(SCC(=O)Nc2ccccc2F)nc2c([nH]c3ccccc32)c1=O	102%
CC1=C(C#N)C(=O)N(C2CCS(=O)(=O)C2)C(=O)/C1=C\c1ccc(C)o1 (centres undefined)	101%
S=c1[nH]nc(COc2ccc(Cl)cc2)n1Cc1ccccc1	83.4%
CCCC(=O)NC(C)C(c1cccs1)N1CCN(C)CC1 (centres undefined)	117%
CCOc1ccccc1N1C(=O)CC(Nc2ccc(N3CCOCC3)cc2)C1=O (centres undefined)	91.4%
CN(C(=O)COc1ncnc2sccc12)c1ccccc1	107%
CC(=O)N1CCN(c2ccc(NCc3ccccc3)cc2)CC1	90%
O=C(C1CCC(CNc2c(N3CCCCC3)c(=O)c2=O)CC1)N1CCN(C2CCCCC2)CC1 (centres undefined)	105%
Cc1sc2nc(C)n(/N=C/c3ccccc3O)c(=O)c2c1C	105%
COc1cc2c(cc1N)-c1ccc(N)cc1C2	84%
C=C(C)C(=O)Nc1cccc(C2=NOC3(C2)C[C@@H](C(N)=O)N(C(=O)c2cc([N+](=O)[O-])cc([N+](=O)[O-])c2)C3)c1 (some centres undefined)	91.8%
O=C(O)c1cc(Nc2cc(Cl)c3nonc3c2[N+](=O)[O-])ccc1O	107%
